Assay results: article PMC5540273 (PLoS ONE, 2017)

Assays:
Conditions in all cases: concentration: 1 μM, replicates: in singlicate; n = 1
HPK1 = tested on: HPK1
HUNK = tested on: HUNK
ICK = tested on: ICK
IGF1R = tested on: IGF1R
IKK-alpha = tested on: T1, IKK-alpha
T1 construct: gene CHUK

IKK-beta = tested on: T2, IKK-beta
T2 construct: gene IKBKB

IKK-epsilon = tested on: T3, IKK-epsilon
T3 construct: gene IKBKE

INSRR = tested on: INSRR
INSR = tested on: INSR
IRAK1 = tested on: IRAK1
IRAK3 = tested on: IRAK3
IRAK4 = tested on: IRAK4
ITK = tested on: ITK
[1] = tested on: JAK1(JH1domain-catalytic)
[2] = tested on: JAK1(JH2domain-pseudokinase)
[3] = tested on: JAK2(JH1domain-catalytic)
[4] = tested on: JAK3(JH1domain-catalytic)
JNK1 = tested on: T4, JNK1
T4 construct: gene MAPK8

JNK2 = tested on: T5, JNK2
T5 construct: gene MAPK9

JNK3 = tested on: T6, JNK3
T6 construct: gene MAPK10
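Note: KINOMEscan kinase panel screen.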

Structure (SMILES)	%Inh (HPK1) [%]	%Inh (HUNK) [%]	%Inh (ICK) [%]	%Inh (IGF1R) [%]	%Inh (IKK-alpha) [%]	%Inh (IKK-beta) [%]	%Inh (IKK-epsilon) [%]	%Inh (INSRR) [%]	%Inh (INSR) [%]	%Inh (IRAK1) [%]	%Inh (IRAK3) [%]	%Inh (IRAK4) [%]	%Inh (ITK) [%]	%Inh [1] [%]	%Inh [2] [%]	%Inh [3] [%]	%Inh [4] [%]	%Inh (JNK1) [%]	%Inh (JNK2) [%]	%Inh (JNK3) [%]
Cc1cccc(Cn2ccn3c(=O)cc(N4CCOCC4)nc23)c1 [GSK2297542]	37	0	5	29	0	0	15	0	9	20	20	7	24	14	0	0	0	17	31	8
NS(=O)(=O)c1cccc(-c2ccc3ncc(N4CCOCC4)nc3c2)c1 [GSK1535721]	37	0	0	2	0	0	34	0	7	1	0	11	3	8	5	0	0	3	0	0
COc1cc(Nc2nccc(N3CCC(NC(=O)c4cccc(NC(C)=O)c4)C3)n2)cc(OC)c1OC (stereo not shown) [GSK1379754]	70	0	0	0	5	8	14	0	1	40	85	12	6	7	11	97.3	0	31	22	40
COc1ccc(Nc2nccc(N3CCC(NC(=O)Nc4cccc(C(C)=O)c4)C3)n2)cc1 (stereo not shown) [GSK1379731]	40	3	0	0	9	1	0	0	0	6	0	4	14	0	0	17	0	14	15	4
O=C1NC(=O)C(N2CCc3ccccc32)=C1c1cccc(Cl)c1 [SB-408010]	19	20	40	0	0	10	0	0	0	0	0	0	15	14	0	0	0	41	34	29
CCn1cnc2c(N)ncnc21 [GW345098]	0	4	0	3	0	4	0	0	10	0	10	0	16	10	19	7	17	16	0	0
Fc1ccc(-c2ncn(CCCN3CCOCC3)c2-c2cccnc2)cc1 [SB-211743]	0	44	0	0	0	0	6	8	4	0	64	0	0	20	38	21	0	26	0	0
Cn1cc(-c2ccc3c(c2)CCN3C(=O)Cc2ccccc2Cl)c2c(N)ncnc21 [GSK2608885]	64	7	5	95.5	0	0	37	90.5	48	0	32	0	4	0	2	0	56	19	55	6
